Many of the other results were omitted from the sample, so hits are more common in it than they were.
GIRK2 act: Activators of human GIRK2-containing channels | HEK293 GIRK2/NPY4 cells, thallium flux fluorescence | activation (% efficacy), % for hits at 37.5 µM | 34,000 tested, under 10 active | AID 1259324;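 active means primary screen hit, no activity in plain HEK293 cells, and in GIRK2-only cells above 5% efficacy rising with concentration; inactive means the rest, including fluorescent compounds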;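 further: efficacy is normalized control-subtracted fluorescence 15 s after thallium addition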
AMPAR-TARP mod: modulates AMPAR-stargazin complexes. HEK293 GluA2+stargazin, membrane potential dye (FDSS), glutamate EC50; hits were called plate by plate, in both directions. calls only at 30 µM. 40,000 tested, 3.5% active. AID 1259245;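 active means any of four per-well response measures lying three or more SD from its plate-wide compound average, in either direction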
Calls only; 0 = inactive; - = not tested or not shown; + = active, no number.

SMILES	GIRK2 act	AMPAR-TARP mod
CCn1nccc1C(=O)Nc1sc2c(c1C(N)=O)CCN(C(C)=O)C2	0	0
Cc1cc(C)c2c(n1)nn1c(NCCC3=CCCCC3)cc(C)nc21	0	0
Cc1nnc(SCCn2c(N3CCOCC3)nc3c2c(=O)n(C)c(=O)n3C)s1	-	+
CC(C)CCN1C(=O)C(C)(C)COc2ccc(NC(=O)COc3ccc(F)cc3)cc21	-	+
O=C(/C=C/c1ccc2c(c1)OCO2)Nc1ccc2c(c1)CN(C(=O)C1CC1)CC2	0	0
CC(C)c1nnc(C2CCN(C(=O)CCSc3ccccc3)CC2)o1	0	0
CN(C1CC1)S(=O)(=O)c1ccc(C(=O)Nc2ccc3c(c2)OCO3)cc1	0	+
CCOC(=O)N1CCN(C(=O)CSc2nnc(-c3cn(C)nc3OC)n2C)CC1	0	0
Cc1ccc(S(=O)(=O)CCCC(=O)Nc2nc(-c3cc([N+](=O)[O-])cs3)cs2)cc1	0	+
CCCn1c(=O)c2sc(N3CCCCC3)nc2n(CC(=O)Nc2ccc(F)cc2F)c1=O	0	0
COc1cc(N2CCN(C(=O)c3cnccn3)CC2)nc(C)n1	0	0
CC(C)Sc1ccc(CC(=O)N2CCC(c3nnc(C(C)C)o3)CC2)cc1	0	+
Cc1nc(N2CCCC2)cc(N2CCN(C(=O)c3ccc(Oc4ncccn4)cc3)CC2)n1	0	-
Cc1c(C(=O)Nc2cccc(N3CCCC3=O)c2)cccc1[N+](=O)[O-]	0	+
O=C(Cc1ccc(Cl)cc1)N1CCN(c2ccc(Nc3ccccn3)nn2)CC1	0	0
C=CCN1CC(c2nc3ccccc3n2CC(O)COc2c(C)cccc2C)CC1=O (stereo not drawn)	0	+
Cc1cc(C)c(NC(=O)c2ccc(N3CCCCS3(=O)=O)cc2)c(C)c1	0	0
CC(C)c1ccc(S(=O)(=O)NCC2CCN(C3CCCC3)CC2)cc1	-	+
CC(C(=O)NCCOc1ccc(F)cc1)n1nnc2ccccc2c1=O (stereo not drawn)	0	0
COC(=O)c1ccc(-c2csc(NC(=O)C3CCCN(S(C)(=O)=O)C3)n2)cc1 (stereo not drawn)	0	0
CSCCC(C)(O)CNC(=O)c1cc2ccccc2oc1=O (stereo not drawn)	0	0
COc1ccc(CCS(=O)(=O)NCC2CCN(C3CCCC3)CC2)cc1	0	+
COc1ccc(OCC(=O)Nc2ccc3c(c2)N(CCC(C)C)C(=O)C(C)(C)CO3)cc1	-	0
O=C(Nc1sc2c(c1C(=O)O)CCC2)c1cccc(Cl)c1	-	+
CC(C)(C)c1cc(NC(=O)C2COCC(=O)N2Cc2ccccc2)on1 (stereo not drawn)	0	+
SMILES	GIRK2 act	AMPAR-TARP mod
CCc1nc(SCc2cc(=O)[nH][nH]2)c2oc3ccccc3c2n1	0	0
O=C(Nc1cccnc1)C1CCN(c2ccc(-c3ccc(Cl)cc3)nn2)CC1	0	+
COc1nn(C)cc1C(=O)NCC(=O)Nc1ccc(F)c(C(F)(F)F)c1	0	+
CN(C)C(CNS(=O)(=O)c1ccc(Br)cc1)c1ccccc1 (stereo not drawn)	-	0
Cn1nc(NC(=O)c2cccc3ccccc23)c2c1NC(=O)CC2c1ccccc1 (stereo not drawn)	0	0
COCCn1c(N)c(S(=O)(=O)c2cccc(Cl)c2)c2nc3ccccc3nc21	0	+
COc1cccc2sc(N(Cc3ccccn3)C(=O)c3cc(C)nn3C)nc12	0	0
COc1ccccc1C(=O)Nc1nnc(-c2ccc(Br)s2)o1	0	-
Cc1cc(C)c(S(=O)(=O)Nc2ccc(F)cc2)c(C)c1N(C)S(C)(=O)=O	0	0
CN1CCN(c2nc3c(c(=O)[nH]c(=O)n3C)n2CC(=O)c2ccc([N+](=O)[O-])cc2)CC1	-	+
COc1cccc(CNC(=O)Cc2csc(NC(=O)c3ccc[nH]c3=O)n2)c1	0	0
O=C(NCCN1CCOC(c2ccccc2)C1)C(=O)NC1CC1 (stereo not drawn)	0	-
CC(=O)Cn1c(=O)c2c(nc3n(-c4cccc(Cl)c4C)c(-c4ccccc4)cn23)n(C)c1=O	-	0
c1ccc(N2CCN(c3nc(NCc4ccco4)c4ccccc4n3)CC2)cc1	-	0
O=C(Nc1nc(CC(=O)N2CCN(c3ccccc3)CC2)cs1)c1ccc[nH]c1=O	0	0
COc1cc(NS(=O)(=O)c2ccc(NC(=O)c3ccc(S(=O)(=O)N4CCCCCC4)cc3)cc2)nc(OC)n1	-	0
CN1CCOc2ccc(NC(=O)c3ccno3)cc2C1=O	0	0
CC(=O)N1CCc2c(sc(NC(=O)c3cc(C)no3)c2C#N)C1	0	0
CCOc1ccc(C(=O)Nc2ccc3c(c2)CCC(=O)N3C)cc1OCC	-	0
COc1cccc(N2C(=O)/C(=C/c3cccc(O)c3)SC2=S)c1	-	0
O=S(=O)(c1cccc(Cl)c1)N1CCN(c2ccc3nnc(-c4ccco4)n3n2)CC1	0	0
Cc1ccc([N+](=O)[O-])cc1S(=O)(=O)Nc1ccc(-c2ccc(=O)n(C)n2)cc1	0	0
CCc1ccc(S(=O)(=O)N2CCN(c3ccc4nnc(-c5ccco5)n4n3)CC2)cc1	0	0
O=C(Nc1ccc(Nc2ccccc2)cc1)c1ccoc1	0	+
Cc1ccsc1-c1nnc(CC(=O)NCc2ccc3c(c2)OCO3)o1	0	-
SMILES	GIRK2 act	AMPAR-TARP mod
O=C(NCC(O)Cc1ccccc1)C(=O)Nc1ccc(F)c(F)c1 (stereo not drawn)	0	0
COc1ccc(C(=O)CSc2nnc(-c3cn(C)nc3OC)n2C)cc1	0	0
CCCn1c(=O)c2c(nc3n2CC(C)CN3c2ccccc2OC)n(C)c1=O (stereo not drawn)	-	+
CCn1c(=O)c2c(nc3n(CCCOC)c(C)c(C)n23)n(C)c1=O	0	0
O=C1CC(NC(=O)c2ccccc2Oc2ccccc2)CN1 (stereo not drawn)	-	+
Cc1ccccc1-c1ccc(N2CCC(C(=O)Nc3ccc4c(c3)OCO4)CC2)nn1	0	0
Cc1ccc(-c2ccc(N3CCN(C(=O)Cc4cccs4)CC3)nn2)cc1	0	0
COc1cn(CC(=O)NCc2ccc(F)cc2)c(CSc2ccc(F)cc2)cc1=O	0	0
O=C(NCC1CCN(c2ncccn2)CC1)C(=O)Nc1ccc2c(c1)OCO2	0	0
CCN(CC)c1ccc(C2C(C(=O)Nc3cccc(C(F)(F)F)c3)=C(C)NC3=C2C(=O)CCC3)cc1 (stereo not drawn)	-	0
Cc1c(C)n2c3c(=O)n(Cc4ccc(F)cc4)c(=O)n(C)c3nc2n1CCCN(C)C	0	+
Cc1nnsc1C(=O)NCCn1ncc2c(N3CCCC3)ncnc21	-	0
Cc1cc(C)c2c(n1)nn1c(NCCOCCO)cc(C)nc21	0	+
CCOC(=O)c1c(NC(=O)c2ccn(C)n2)sc2c1CCN(C(C)=O)C2	0	+
O=C(/C=C/c1ccco1)NCC(O)Cc1ccccc1 (stereo not drawn)	-	0
O=C(NCc1cccnc1)C1CCN(c2ccc(-c3ccc(Cl)cc3)nn2)CC1	0	0
Cc1ccc(-n2ncc3c(=O)n(NC(=O)CSCc4ccccc4)cnc32)cc1	0	0
Cc1ccc(C(=O)N2CCN(c3nc(C)cc(N4CCCCC4)n3)CC2)cc1	-	0

Screens deposited in PubChem by several laboratories.
